Data taken from PubChem BioAssay (NCATS).
Inconclusive results are not listed. The source made the active and inactive calls. Calls follow the shape of the full dose curve.

Assay: Primary qHTS to identify inhibitors of SARS-CoV-2 cell entry (AID 1645846); also: nearly all actives have a fitted effect of over 45% in size
Details: SARS-CoV-2 pseudovirus cell entry assay, luminescence; activity change, negative = inhibition: at 57.1 µM (top of the series) unless noted
How it was run: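 Entry measured by luciferase signal 48 h after adding SARS-CoV-2-S pseudotyped MLV particles to HEK293-ACE2 cells preincubated 1 h with compounds. Normalisation: bald particles and spike particles.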
Potency is read from the fitted curve at half-maximal effect.

| Compound | Potency | activity change, negative = inhibition [%] |
| --- | --- | --- |
| CC(C)C[C@H](NC(=O)[C@H](Cc1ccccc1)NC(=O)OCc1ccccc1)C(=O)C=O | 14.1 µM (active) | – |
| CC(C)(O)CNc1ncc(-c2ccnc(Nc3ccncc3)n2)c(CC2CC2)n1 | 10 µM (active) | – |
| Cc1nc2ccc(-n3ncc(C(=O)c4cc5ccccc5[nH]4)c3N)cc2[nH]1 | 11.2 µM (active) | – |
| Nc1nc(Nc2ccc3c(c2)CC[C@@H](N2CCCC2)CC3)nn1-c1cc2c(nn1)-c1ccccc1CCC2 | 12.6 µM (active) | – |
| Nc1nc(OC(c2ccc(-c3cccc(F)c3)cc2)C(F)(F)F)cc(-c2ccc(C[C@H](N)C(=O)O)cc2)n1 (stereo partly drawn) | inactive | – |
| O=C1NC(=O)/C(=C\c2ccc(-c3ccc(F)cc3)o2)S1 | inactive | – |
| COCCN1CCN(Cc2ccc(-c3n[nH]c4c3C(=O)c3c(NC(=O)NN5CCOCC5)cccc3-4)cc2)CC1 | – | -93.4 |
| COCCNCc1ccc(-c2cc3nccc(Oc4ccc(NC(=O)C5(C(=O)Nc6ccc(F)cc6)CC5)cc4F)c3s2)nc1 | – | -25.9 |
